Assay outcomes deposited in PubChem by National Center for Advancing Translational Sciences (NCATS).
Hits are enriched below; roughly 21% of the tested compounds scored in any of these assays.
CHX counter = counter-screen hit for Shiga toxin inhibitors, cycloheximide. cell reporter, cycloheximide protein synthesis inhibition counterscreen. max response, %. AID 2314. actives 12% (n = 300,000); in the data active = max response mostly above about 13%, no sharp cut-off; inactive = mostly below about 14%; also: read at 38.3 µM for the half of the compounds with a filed dose; 0% is about no effect
Pf growth 96h = inhibits malaria parasite growth, 96 h. P. falciparum luciferase reporter growth, 96 h. Potency, µM (titrated, usually from 28.7 µM), for the others: at the highest dose activity change, negative = inhibition, most hits filed as inhibitors. actives 6.9% (n = 320,000). AID 504834; also: potency is read from the fitted curve at half-maximal effect; % is scaled to controls: 0 for no effect and ±100 for the full control effect
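Parasite growth measured via integrated firefly luciferase reporter in P. falciparum. Infected erythrocytes at 2% hematocrit, 0.05% parasitemia final were treated 96 hours at 37 C under 5% CO2, and luminescence was read.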
Pf growth 48h = inhibits P. falciparum growth in the first generation, 48 h. P. falciparum luciferase growth in erythrocytes, 48 h. Potency, µM (highest dose often 28.7 µM), for inactives: top-dose activity change, negative = inhibition, usual class: inhibitors. actives 5.9% (n = 310,000). AID 504832; also: potency is read from the fitted curve at half-maximal effect; % is scaled to controls: 0 for no effect and ±100 for the full control effect
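In quantitative HTS format, infected erythrocytes bearing luciferase-reporter parasites were treated for a single generation at 37 C. Luminescence after adding detection reagent served as the growth measure.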
NS1 inh = blocks influenza NS1 protein function; Potency, µM (highest dose often 46.1 µM), inactives show at the top dose activity, positive = more growth; actives 0.4% (n = 270,000); calls by dose curve; also: potency is read from the fitted curve at half-maximal effect; actives are rising curves; nearly all actives have a fitted effect of over 50% in size
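S. cerevisiae expressing influenza A NS1, grown in glucose, washed, then diluted 1:100 into pH 6.0 -URA galactose medium with 23 nl compound. Growth recovery read as OD600; NS1-free strain serves as control.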
Shiga toxin inh = inhibitors of Shiga toxin in Vero cells. Vero cells, Shiga toxin protein synthesis inhibition reporter. inhibition, % at 38.7 µM. actives 9.2% (n = 290,000). AID 2315; in the data active = inhibition mostly above about 28%, no sharp cut-off; inactive = mostly below about 43%; also: 0% is about no effect
Numbers without * were called inactive. Unless noted, calls follow the shape of the dose curve; as a rule, active = well fitted inhibition curve with a large enough effect; inconclusive = small, poorly fitted or top-dose-only effect, or another doubt; inactive = no such curve, though single readings can be large or run the other way.

Results for COc1ccccc1/C=C/C(=O)Nc1ccc(S(=O)(=O)Nc2cc(C)nc(C)n2)cc1 ?
CHX counter: -4; Pf growth 96h: 11%; Pf growth 48h: -22%; NS1 inh: 3%; Shiga toxin inh: -3

What do the screens show for `Nc1nc(-c2cc3ccccc3o2)cs1`?
CHX counter: 33*; Pf growth 96h: 86%; Pf growth 48h: 225%; NS1 inh: -43%; Shiga toxin inh: 98*

How did CC(C)c1ccc(NC(=O)NCc2cccnc2)cc1 do in these assays?
CHX counter: 12*; Pf growth 96h: 51%; Pf growth 48h: 2%; NS1 inh: 0%; Shiga toxin inh: 40

How did CC(=O)N(CCC1(c2ccc(C)cc2)CCOC(C(C)C)C1)Cc1ccco1 (configuration not stated) do in these assays?
CHX counter: 7; Pf growth 96h: 4.1µM*; Pf growth 48h: 5.9µM*; NS1 inh: 0%; Shiga toxin inh: 21

How did O=C(Nc1nc2ccccc2[nH]1)c1ccc(Br)o1 do in these assays?
CHX counter: 47*; Pf growth 96h: 256%; Pf growth 48h: inactive; NS1 inh: -38%; Shiga toxin inh: 83*

Results for CC(OC(=O)CN1C(=O)NC2(CCCCC2C)C1=O)c1ccccc1 (configuration not stated) ?
Pf growth 96h: 4%; Pf growth 48h: inconclusive

How did CC(C)CN1CCN(Cc2ccc3ncccc3c2)CC1CCO (configuration not stated) do in these assays?
CHX counter: 5; Pf growth 96h: inconclusive; Pf growth 48h: -4%; NS1 inh: -4%; Shiga toxin inh: -7

What do the screens show for `O=c1c2cc(NC(=S)NCc3cccnc3)ccc2nc2n1CCCCC2`?
CHX counter: 22*; Pf growth 96h: 4%; Pf growth 48h: 42%; NS1 inh: 14%; Shiga toxin inh: 69

How did O=C(CN1C(=O)COc2ccccc21)c1ccc(Cl)cc1 do in these assays?
CHX counter: -8; Pf growth 96h: 10µM*; Pf growth 48h: -3%; NS1 inh: -4%; Shiga toxin inh: -8

Results for O=[N+]([O-])c1cc(C(F)(F)F)ccc1NCC1CCCO1 (configuration not stated) ?
CHX counter: 1; Pf growth 96h: inconclusive; Pf growth 48h: 0%; NS1 inh: -12%; Shiga toxin inh: -7

Results for Cc1cc(C)n2nc(C(=O)OCC(=O)NCc3ccc(Cl)cc3)nc2n1 ?
Pf growth 96h: 44%; Pf growth 48h: 34%

How did Cc1onc(-c2c(Cl)cccc2Cl)c1C(=O)N1CCOCC1 do in these assays?
CHX counter: -9; Pf growth 96h: 19%; Pf growth 48h: -4%; NS1 inh: 11%; Shiga toxin inh: -5

Results for O=C(c1ccc(COc2ccccc2Br)o1)N1CCCCCC1 ?
CHX counter: 26*; Pf growth 96h: -2%; Pf growth 48h: -3%; NS1 inh: -2%; Shiga toxin inh: 32*

How did CNC(=O)C(=O)NCCc1ccc(Cl)cc1 do in these assays?
CHX counter: 2; Pf growth 48h: -21%; NS1 inh: 10%; Shiga toxin inh: -24

How did O=C(CSc1ccc2nnc(-c3ccccn3)n2n1)Nc1ccccc1 do in these assays?
CHX counter: 1; Pf growth 96h: inconclusive; Pf growth 48h: 13µM*; NS1 inh: 7%; Shiga toxin inh: -9

Results for O=C1CC(c2ccc(O)c(O)c2)Oc2c1ccc(O)c2O (configuration not stated) ?
CHX counter: 5; Pf growth 96h: 2.1µM*; Pf growth 48h: inconclusive; NS1 inh: 1%; Shiga toxin inh: 1

Results for COC(=O)c1ccc(CSc2nnc(NC(=O)C3CCCO3)s2)cc1 (configuration not stated) ?
CHX counter: -3; Pf growth 48h: -7%; NS1 inh: -7%; Shiga toxin inh: -22

How did O=C(Nc1ccc(C(F)(F)F)cc1)c1ccc2ncsc2c1 do in these assays?
CHX counter: 35*; Pf growth 96h: 127%; Pf growth 48h: 117%; NS1 inh: -1%; Shiga toxin inh: 156*

What do the screens show for `COc1ccc2c(c1OC)C(=O)N1N=C(c3ccccc3)CC21` (configuration not stated)?
CHX counter: 18*; Pf growth 96h: inconclusive; Pf growth 48h: 4.1µM*; NS1 inh: -19%; Shiga toxin inh: 31

What do the screens show for `CSc1ccc(CN(C)C(=O)CNC(=O)c2ccc3c(c2)OCO3)cc1`?
Pf growth 96h: 8.3µM*; Pf growth 48h: 4.1µM*

What do the screens show for `Cc1ncc(C23CC4CC(CC(C4)C2)C3)[nH]1`?
CHX counter: -3; Pf growth 96h: 39%; Pf growth 48h: -16%; NS1 inh: -2%; Shiga toxin inh: -21

What do the screens show for `COc1cccc(NC(=O)c2oc3ccccc3c2NC(=O)C2CC2)c1`?
CHX counter: 2; Pf growth 96h: inconclusive; Pf growth 48h: inconclusive; NS1 inh: -28%; Shiga toxin inh: 8

How did C=CCNC(=S)NNC(=O)c1ccc(=O)n(Cc2ccc(Cl)cc2Cl)c1 do in these assays?
CHX counter: 3; Pf growth 96h: -8%; Pf growth 48h: -15%; NS1 inh: -5%; Shiga toxin inh: 36

What do the screens show for `CC(C)(C)c1cc(C(=O)N2CCc3ccccc3C2)ccn1`?
CHX counter: 13; Pf growth 96h: 0%; Pf growth 48h: 8%; NS1 inh: -2%; Shiga toxin inh: 3

Results for CCCCNC(=S)N1CCN(C(c2ccccc2)c2ccccc2)CC1 ?
CHX counter: 10; Pf growth 96h: 17%; Pf growth 48h: 10µM*; Shiga toxin inh: 13

What do the screens show for `CN(Cc1nccs1)C(=O)c1cc(COc2cccc3cnccc23)on1`?
CHX counter: 5; Pf growth 96h: inconclusive; Pf growth 48h: -2%; NS1 inh: -11%; Shiga toxin inh: -6

How did COc1cccc(C2=Nn3c(nnc3-c3ccccc3OC)SC2)c1 do in these assays?
CHX counter: -1; Shiga toxin inh: 2

Results for CCn1cc(C(=O)N[C@@H](CCSC)C(=O)NCCO)c(=O)c2cc3c(cc21)OCO3 ?
CHX counter: -3; Pf growth 96h: 6.6µM*; Pf growth 48h: 8.3µM*; NS1 inh: 0%; Shiga toxin inh: -3

What do the screens show for `COc1cc2c(cc1OC)C(c1ccccc1)N(C(=O)CCl)CC2` (configuration not stated)?
CHX counter: -1; Pf growth 96h: inconclusive; Pf growth 48h: inconclusive; NS1 inh: -4%; Shiga toxin inh: -21

What do the screens show for `Cc1ccc2nc(Nc3ccc(F)cc3)c3nncn3c2c1`?
CHX counter: 2; Pf growth 96h: -3%; Pf growth 48h: 9%; NS1 inh: 0%; Shiga toxin inh: 9

How did Fc1ccccc1N1CCN(c2nnnn2-c2ccccc2)CC1 do in these assays?
CHX counter: -1; Pf growth 96h: 16%; Pf growth 48h: inconclusive; Shiga toxin inh: -2
